{"source": "the supplement of paper PMC5940239"}
{"test_system": "Madurella mycetomatis MM55", "test": "percent growth relative to solvent control; higher = less inhibition, active = 20 or less", "details": "100 µM; 7 days"}
{"smiles": "Cc1cc(C(=O)Nc2cnn(Cc3ccc(Cl)cc3Cl)c2)no1", "percent growth": "121% (inactive)"}
{"smiles": "COc1ccc(Oc2ccc([C@@H](C)N(C)c3ncc4c(N)nc(N)nc4n3)cc2)cc1", "percent growth": "0.491% (active)"}
{"smiles": "COc1ccc(-c2cncc3ccc(C(=O)NCCCn4ccnc4)nc23)cc1", "percent growth": "109% (inactive)"}
{"smiles": "CCOc1ccccc1NC(C)C(=O)Nc1cc(C(F)(F)F)ccc1N1CCOCC1", "note": "(stereo not drawn)", "percent growth": "76.7% (inactive)"}
{"smiles": "COc1cc(C(F)(F)F)nc2ccc(C)c(N)c12", "percent growth": "77.1% (inactive)"}
{"smiles": "CCCn1c(CNc2ccccc2O)nc2ccccc21", "percent growth": "91.1% (inactive)"}
{"smiles": "CCC(=O)Nc1ccccc1C(=O)Nc1ccccn1", "percent growth": "62.5% (inactive)"}
{"smiles": "N#Cc1ccc(-c2ccc(OCC(N)=O)cc2)cc1", "percent growth": "96.5% (inactive)"}
{"smiles": "O=C(NCCc1ccn(-c2ccccc2)n1)C1CCCCC1", "percent growth": "49.1% (inactive)"}
{"smiles": "Cc1ccc2[nH]c3c(NCCN(C)C)ncnc3c2c1", "percent growth": "94.1% (inactive)"}
{"smiles": "NCC(=O)N1CCn2c(nc(-c3ccccc3)c2Nc2ccc3c(c2)OCO3)C1", "percent growth": "157% (inactive)"}
{"smiles": "Cc1cc(NC(=O)c2ccc(S(=O)(=O)N(Cc3ccccc3)C(C)C)cc2)no1", "percent growth": "92.5% (inactive)"}
{"smiles": "C[C@H]1c2cccc(O)c2C(=O)C2=C(O)[C@]3(O)C(=O)C(C(N)=O)=C(O)[C@@H](N(C)C)[C@@H]3[C@@H](O)[C@@H]21", "percent growth": "121% (inactive)"}
{"smiles": "CCOc1ccc2cc(-c3nn(C(C)(C)C)c(N)c3C(N)=O)cnc2c1", "percent growth": "98.2% (inactive)"}
{"smiles": "COC(=O)Nc1nc2cc(C(=O)c3ccccc3)ccc2[nH]1", "percent growth": "111% (inactive)"}
{"smiles": "CCOC(=O)c1noc(N)c1-c1ccccc1", "percent growth": "87.2% (inactive)"}
{"smiles": "CCc1nc2ccc(Cl)cn2c1C(=O)NCc1ccc(N2CCC(c3ccc(OC(F)(F)F)cc3)CC2)cc1", "percent growth": "126% (inactive)"}
{"smiles": "CC[C@@H]([C@H](C)O)n1ncn(-c2ccc(N3CCN(c4ccc(OC[C@@H]5CO[C@@](Cn6cncn6)(c6ccc(F)cc6F)C5)cc4)CC3)cc2)c1=O", "percent growth": "0.417% (active)"}
{"smiles": "CNC1C(OC2C(OC3C(O)C(O)C(NC(=N)N)C(O)C3NC(=N)N)OC(C)C2(O)C=O)OC(CO)C(O)C1O", "note": "(stereo not drawn)", "percent growth": "119% (inactive)"}
{"smiles": "Cc1cc(C)cc(COc2ccc3c(C)c(CCC(=O)O)c(=O)oc3c2C)c1", "percent growth": "84.8% (inactive)"}
{"smiles": "Nc1ccc2ncnc(Nc3ccc(OCc4cccc(F)c4)c(Cl)c3)c2c1", "percent growth": "92.1% (inactive)"}
{"smiles": "CC1CS(=O)(=O)CCN1/N=C/c1ccc([N+](=O)[O-])o1", "note": "(stereo not drawn)", "percent growth": "96.8% (inactive)"}
{"smiles": "CCc1ccccc1-n1c(C)cn2c3c(=O)n(C(C(=O)OC)C(C)C)c(=O)n(C)c3nc12", "note": "(stereo not drawn)", "percent growth": "79.9% (inactive)"}
{"smiles": "CCN(CC)C(=O)N1CCN(C)CC1", "percent growth": "89.3% (inactive)"}
{"smiles": "CCN(CC)S(=O)(=O)c1ccc(C(=O)Nc2cc(C)nn2-c2nc(C)c(C)c(=O)[nH]2)cc1", "percent growth": "63% (inactive)"}
{"smiles": "Cc1cccc(NC(=O)c2cc(S(=O)(=O)N(C)c3ccc(F)cc3)ccc2Cl)n1", "percent growth": "70% (inactive)"}
{"smiles": "CC(C)(C)CN1C(=O)C(c2ccccc2)(c2ccccc2)N=C1N", "percent growth": "66.1% (inactive)"}
{"smiles": "C[C@H](C(N)=O)N1CCCC[C@@H]1c1ccc(OCc2cccc(F)c2)cc1", "percent growth": "92% (inactive)"}
{"smiles": "NC(=O)c1cc(Br)ccc1OCCOc1ccccc1", "percent growth": "92.8% (inactive)"}
{"smiles": "COC(=O)c1ccc(F)cc1NS(=O)(=O)c1cccc(-c2cnn(Cc3ccccc3)c2)c1", "percent growth": "118% (inactive)"}
{"smiles": "CN1CCN(S(=O)(=O)c2ccc(-c3ccc4c(Nc5ccc6nn[nH]c6c5)ccnc4c3)cc2)CC1", "percent growth": "151% (inactive)"}
{"smiles": "Clc1ccc(CN2CCN(C3=NCCN3)CC2)cc1Cl", "percent growth": "122% (inactive)"}
{"smiles": "Cc1cc2nc(NC(=O)C(C)(C)C)nc(Cl)c2n1Cc1ccc(Cl)cc1", "percent growth": "82.9% (inactive)"}
{"smiles": "Cc1ccc(S(=O)(=O)n2cc(-c3ccnc(N)c3)c3cc(Br)cnc32)cc1", "percent growth": "25.4% (inactive)"}
{"smiles": "CC1=Nc2ccc(Cl)cc2C(c2ccccc2)N1CCNC(=O)CN(C)C", "note": "(stereo not drawn)", "percent growth": "106% (inactive)"}
{"smiles": "CC(C)n1ncc2c(C(=O)NCC(c3cccs3)N3CCOCC3)cc(-c3ccccc3)nc21", "note": "(stereo not drawn)", "percent growth": "76% (inactive)"}
{"smiles": "CCn1cnc2c(Nc3cc(F)cc(F)c3)nc(C#N)nc21", "percent growth": "95.2% (inactive)"}
{"smiles": "CN(C)CCNC(=O)N1CCCN(c2ncnc3cc(-c4ccccc4)sc23)CC1", "percent growth": "64.5% (inactive)"}
